# Bioassay records from PubChem BioAssay.
# Compounds with a hit are over-represented: about 8.7% of the library has one in this group of screens.
# VACV mCherry inh = inhibitors of vaccinia virus infection (mCherry reporter signal). Vaccinia virus mCherry reporter infection, fluorescence. Potency, µM (series often up to 36.5 µM), for inactives: top-dose activity change, negative = inhibition, hits mostly inhibitors. 310,000 compounds, 0.63% hits. AID 720579; calls by dose curve; tested in A549 cells; note: nearly all actives have a fitted effect of over 35% in size
# Pf growth 48h = inhibits P. falciparum growth in the first generation, 48 h; Potency, µM (doses to about 28.7 µM), without a hit: top-dose activity change, negative = inhibition, actives largely listed as inhibitors; AID 504832; P. falciparum luciferase growth in erythrocytes, 48 h; 310,000 compounds, 5.9% hits
#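 Here the parasites carry a stable luciferase gene and grow inside erythrocytes in Albumax-based RPMI medium with compound for one erythrocytic cycle. Activity is scored as loss of luminescent signal.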
# VACV Venus inh = vaccinia inhibition (Venus reporter); Vaccinia virus Venus reporter expression, fluorescence; Potency, µM (titrated, usually from 36.5 µM), inactives show top-dose activity change, negative = inhibition, hits mostly inhibitors; 330,000 compounds, 0.46% hits; AID 720580; calls by dose curve; tested in A549 cells; note: nearly all actives have a fitted effect of over 30% in size
# AMA1 RON2 block = AMA1-RON2 (P. falciparum) interaction inhibition. AlphaScreen AMA1-biotinylated RON2 peptide binding. Potency, µM (highest dose often 58.2 µM), for inactives: at the top dose activity change, negative = inhibition, hits mostly inhibitors. 360,000 compounds, 0.2% hits. AID 720542;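 note: 0% = vehicle wells and -100% = peptide control; nearly all actives have a fitted effect of over 45% in size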
#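 AMA1 (3D7) with his tag at 25 nM final met compounds first, then biotinylated RON2 peptide at 25 nM; detection used donor plus acceptor beads, 10 µg/mL apiece, read by AlphaScreen after 30 min at room temperature.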
# Pf growth 96h = P. falciparum growth inhibition at 96 hour, primary screen for plastid delayed-death inhibitors | 320,000 compounds, 6.9% hits | Potency, µM (titrated, usually from 28.7 µM), without a hit: at the highest dose activity change, negative = inhibition, usual class: inhibitors | AID 504834 | P. falciparum luciferase reporter growth, 96 h
#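 Infected RBCs, 2% Hct / 0.05% parasitemia final; luciferase-reporter P. falciparum; cpd 96 h, 37 C, 5% CO2; luciferase detection reagent; luminescence.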
# Starred values were filed as active, the others as inactive; i = inactive; ? = inconclusive; . = not tested or not shown; [ ] = remark or other dose. Unless noted, calls come from the whole dose curve; as a rule, active = well fitted curve in the direction sought with a large enough effect; inconclusive = small, poorly fitted or top-dose-only effect, or another doubt; inactive = no such curve, though single readings can be large; an effect the other way counts as inactive or inconclusive. Unless noted, % is set by controls: 0 for no effect and ±100 for the full control effect; potency is the fitted concentration of half-maximal effect.
SMILES,VACV mCherry inh,Pf growth 48h,VACV Venus inh,AMA1 RON2 block,Pf growth 96h
CCc1ccc(Nc2n[n+](-c3ccccc3)c(-c3ccc(C(=O)O)cc3)s2)cc1,-6%,28%,4%,-7%,?
CCCCCCCCOc1ccccc1C(=O)Nc1ccc(C(=O)OCC[N+](C)(CC)CC)cc1,.,15µM*,.,.,1.3µM*
CSc1ccccc1NC(=O)Cn1nc([N+](=O)[O-])cc1C,i,20%,-6%,-5%,0.19µM*
CCC1C/C(=C\c2cc(OC)c(OC)cc2OC)C(=O)/C(=C/c2cc(OC)c(OC)cc2OC)C1 (stereo not drawn),.,5.2µM*,.,22µM*,?
CCn1c(=N)n(CC(O)COc2cccc(C)c2)c2ccccc21 (stereo not drawn),.,?,.,-6%,?
CCOc1ccccc1NC(=O)C1COc2ccccc2O1 (stereo not drawn),.,?,.,69%,?
CCn1c(=O)n(-c2ccc(F)c(Cl)c2)c(=O)c2c3c(sc21)CN(C(C)=O)CC3,-16%,.,-5%,.,.
CCCC(=O)N1CCN(c2ccc([N+](=O)[O-])c(NC(C)c3ccccc3)c2)CC1 (stereo not drawn),.,12µM*,.,-11%,9.3µM*
COc1ccc(-c2c[n+]3c(n2-c2ccccc2)CCCCC3)cc1,.,1µM*,.,3%,?
COC(=O)[C@@]12CCCCN1[C@H](c1ccc(-c3ccccc3)c(OC)c1)[C@H]1C(=O)N(C)C(=O)[C@H]12,-5%,.,-20%,-15%,.
COc1cc(/C=C/C(=O)Nc2cccnc2)cc(OC)c1OC,.,-16%,.,4%,9.3µM*
O=C(Nc1ccccc1N1CCCCC1)c1ccc(F)c(S(=O)(=O)N2CCOCC2)c1,1%,13µM*,-1%,-5%,?
O=C(c1cccn1-c1nnc(N2CCCC2)s1)N1CCN(c2ccc(Cl)cc2)CC1,-14%,.,-9%,.,.
CCOc1ccccc1C(=O)Nc1cc(-c2nc3cccnc3s2)ccc1C,0%,.,-3%,.,.
CCC1C=CC=CC[C@H](C)[C@@H](O)[C@](C)(O)C(=O)[C@@H](C)[C@H](O)[C@@H](C)C(=O)[C@H](C)[C@@H](O)[C@H](C)C=CC(=O)OC2[C@@H](C)C(CC1)OC1(CC[C@@H](C)C(C[C@H](C)O)O1)[C@@H]2C (stereo partly drawn),.,0.13µM*,.,.,0.12µM*
Cc1ccccc1OCC(O)Cn1c(NCc2ccco2)nc2c1c(=O)n(C)c(=O)n2C (stereo not drawn),?,15µM*,-20%,-6%,?
CCC1Nc2ncnc(N3CCN(c4ccccc4)CC3)c2N(Cc2ccccc2)C1=O (stereo not drawn),-19%,.,-28%,4%,.
Cc1ccc(CN2CCN(Cc3ccc(-n4cccn4)cc3C)CC2CCO)cc1 (stereo not drawn),-18%,10µM*,-19%,-6%,25%
CCOc1ccc(-c2cc(NC(=O)c3cccc(Cl)c3)c(C(=O)OC)s2)cc1,-9%,.,1%,.,.
CCOc1ccccc1/C=C/c1onc(C)c1S(=O)(=O)N1CCC(C(=O)N2CCCCC2)CC1,-28%,.,-18%,.,.
Cc1ccc(S(=O)(=O)NCCc2csc3nc(-c4ccccc4C)nn23)cc1,5%,.,-6%,.,.
Cc1ccc(S(=O)(=O)Cn2nnnc2C(c2ccccc2)N2CCN(c3ccccc3)CC2)cc1 (stereo not drawn),-7%,13µM*,-5%,-6%,?
Cc1nn(-c2ccccc2)c2c1C(c1ccc([N+](=O)[O-])cc1)C(C#N)=C(N)O2 (stereo not drawn),-17%,59%,-16%,-4%,5%
Nc1ncnc2c1ncn2C1OC(CO)C2OC21 (stereo not drawn),i,.,-2%,-5%,.
O=C(CCS(=O)(=O)c1nc(-c2ccc3c(c2)OCO3)cc(C(F)(F)F)n1)Nc1ccc(F)c(Cl)c1,-19%,.,-17%,.,.
SMILES,VACV mCherry inh,Pf growth 48h,VACV Venus inh,AMA1 RON2 block,Pf growth 96h
Cc1cc(C)cc(COc2ccc3c(C)c(CC(=O)O)c(=O)oc3c2C)c1,i,.,-8%,-1%,6%
Cc1ccc2oc(=O)c3cc(C(=O)NCCN4CCc5ccccc5C4)sc3c2c1,.,4.7µM*,.,-3%,?
COc1ccc(CCNC(=O)Cn2c(=O)[nH]c3ccsc3c2=O)cc1OC,.,12µM*,.,2%,6%
Cc1ccnc(N2CCC(C(=O)Nc3ccc4c(c3)CCC4)CC2)n1,.,-15%,.,-7%,-2%
Cc1cc2cc(CNC(=O)c3ccc(S(=O)(=O)N4CCCCC4)cc3)ccc2n1C,-8%,.,?,10%,42%
O=C(c1ccc2c(c1)OCO2)N1CCOc2ccc(CN3CCC(Oc4cccnc4)CC3)cc2C1,-11%,.,-7%,.,.
CC(C)CN(CCCNC(=O)c1cn(C)c2ccc(S(=O)(=O)N(C)C3CCCCC3)cc2c1=O)CC(C)C,-9%,.,-1%,.,.
O=C(CCCCn1c(=O)c2ccccc2n(Cc2ccc(Cl)cc2)c1=O)NCc1ccco1,.,12µM*,?,-3%,25%
CCCCNCC(O)(c1ccc(Cl)cc1)c1ccc(Cl)cc1,-23%,13µM*,-22%,-8%,2.3µM*
O[C@@H]1CCCN2C[C@@H](O)[C@@H](O)C12 (stereo partly drawn),-18%[87.9 µM],.,-13%[87.9 µM],.,.
CC1CCN(S(=O)(=O)c2ccc(NC(=O)c3ccco3)cc2)CC1,-19%,3.7µM*,-16%,-3%,10%
Oc1ccc(NCc2ccccc2OCc2ccccc2Cl)cc1,0%,.,-5%,.,.
CC12CN3CC(C)(CN(C1)C3c1cc(Br)ccc1O)C2=O (stereo not drawn),-16%,-7%,-11%,6%,12%
CC[N+](C)(C)c1ccc(/C=C/c2ccnc3ccccc23)cc1,i,.,i,.,.
Cc1ccc(S(=O)(=O)Nc2cc(C(F)(F)F)ccc2N2CCOCC2)cc1C,-9%,3.3µM*,-9%,-10%,?
O=C(O)c1ccc(NC(=O)c2cccc(N3C(=O)C4C5CCC(C5)C4C3=O)c2)cc1 (stereo not drawn),-1%,1%,-13%,11%,?
COC(=O)c1c(NC(=O)c2cc3ccccc3c(=O)o2)sc2c1CCCC2,4%,.,14%,.,.
CC/C(=N/Nc1ccccc1)c1cnnc(-c2ccccc2)n1,-15%,0.13µM*,2%,-2%,0.1µM*
Cc1ccc(Cl)cc1N1CCN(C(=O)c2ccc3c(c2)N(Cc2ccccc2F)C(=O)c2ccccc2S3(=O)=O)CC1,-6%,.,-5%,.,.
Oc1cccc(/C=N/NC(=S)Nc2cccnc2)c1O,?,0.083µM*,?,-46%,?
COc1ccccc1-c1nnc(SC(C(=O)c2c[nH]c3ccccc23)c2ccccc2)n1C (stereo not drawn),.,?,.,-4%,?
COc1ccc(C(=O)Cn2c(NCCCO)nc3ccccc32)cc1,-21%,.,-1%,3%,.
CN(C)CCCN(C(=O)c1ccc2ccccc2c1)c1nc2cc3c(cc2s1)OCO3,?,?,?,-13%,10µM*
Cc1cc2cc(CN(CCCO)S(=O)(=O)c3cccc4nsnc34)c(=O)[nH]c2cc1C,-25%,9.3µM*,-12%,-5%,-6%
Cc1ccc(C)n1CCN1CCN(S(=O)(=O)c2ccc(F)cc2F)CC1,i,?,-15%,29%,13µM*
COc1cc(COc2ccc3c(C)c(Cc4ccccc4)c(=O)oc3c2C)cc(OC)c1OC,-18%,?,-10%,-5%,1.9µM*
CC(C)(C)c1cc(C(=O)NNC(=O)Nc2ccccc2)n(Cc2ccccc2)n1,.,5.2µM*,.,79%,9.3µM*
